# Results as given in the supplement of paper PMC11006884.
# The full data set covers some 6,500 targets. This sample favours those with a hit. About 2% of all pairs of compound and target were hits.
# Compound: COC(=O)C#Cc1ccccc1 [methyl 3-phenylpropiolate]
# Assay: log2 ratio of iodoacetamide-alkyne labeling of the cysteine site, DMSO over compound (competition); higher = stronger covalent engagement of the cysteine by the compound, active = 1 or more
# Details: 500 µM; treatment time 1 h; system: HEK293T cell lysate
# Summary of the method: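 Reporter intensities give each cysteine's log2 competition ratio as the mean of control channels over the mean of compound channels. The samples were HEK293T lysate (2 mg/mL) given vehicle or electrophile (500 µM, 1 h, ambient temperature), then iodoacetamide alkyne (1 h), followed by click coupling to sCIP-TMT reagents, pooling, trypsin digestion overnight at 37 °C, streptavidin enrichment, acid elution, Orbitrap Eclipse LC-MS/MS with FAIMS and FragPipe quantification. Duplicate channels and three replicates were run, and cysteines quantified in only one replicate were discarded.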
# UniProt O95197, sequence (O95197 whole entry): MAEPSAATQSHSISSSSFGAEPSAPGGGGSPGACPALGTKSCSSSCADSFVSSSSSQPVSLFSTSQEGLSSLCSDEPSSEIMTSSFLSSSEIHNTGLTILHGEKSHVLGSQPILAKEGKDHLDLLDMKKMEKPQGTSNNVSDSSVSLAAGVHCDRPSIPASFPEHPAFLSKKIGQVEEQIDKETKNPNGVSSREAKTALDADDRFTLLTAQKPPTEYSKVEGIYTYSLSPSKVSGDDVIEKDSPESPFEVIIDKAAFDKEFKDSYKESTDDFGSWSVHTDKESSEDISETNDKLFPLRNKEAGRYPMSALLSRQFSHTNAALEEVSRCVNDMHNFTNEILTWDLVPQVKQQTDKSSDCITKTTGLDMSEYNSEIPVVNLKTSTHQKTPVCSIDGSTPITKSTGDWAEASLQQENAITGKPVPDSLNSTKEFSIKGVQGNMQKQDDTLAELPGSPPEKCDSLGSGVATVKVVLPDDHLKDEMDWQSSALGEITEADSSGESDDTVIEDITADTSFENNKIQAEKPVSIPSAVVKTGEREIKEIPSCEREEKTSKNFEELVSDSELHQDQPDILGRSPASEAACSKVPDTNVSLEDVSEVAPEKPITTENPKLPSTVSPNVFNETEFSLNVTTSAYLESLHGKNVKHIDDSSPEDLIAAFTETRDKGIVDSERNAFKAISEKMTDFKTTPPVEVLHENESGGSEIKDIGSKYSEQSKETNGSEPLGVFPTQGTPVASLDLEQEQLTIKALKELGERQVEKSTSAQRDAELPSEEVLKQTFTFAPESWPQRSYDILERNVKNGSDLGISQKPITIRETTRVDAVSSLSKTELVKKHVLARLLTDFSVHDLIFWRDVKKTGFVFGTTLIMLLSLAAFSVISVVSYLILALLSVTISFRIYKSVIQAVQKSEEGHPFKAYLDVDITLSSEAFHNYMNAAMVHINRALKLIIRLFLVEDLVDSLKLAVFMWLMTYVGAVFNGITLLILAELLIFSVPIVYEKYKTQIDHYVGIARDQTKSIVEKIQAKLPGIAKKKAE
# UniProt P34896, sequence (P34896 whole entry, looked up): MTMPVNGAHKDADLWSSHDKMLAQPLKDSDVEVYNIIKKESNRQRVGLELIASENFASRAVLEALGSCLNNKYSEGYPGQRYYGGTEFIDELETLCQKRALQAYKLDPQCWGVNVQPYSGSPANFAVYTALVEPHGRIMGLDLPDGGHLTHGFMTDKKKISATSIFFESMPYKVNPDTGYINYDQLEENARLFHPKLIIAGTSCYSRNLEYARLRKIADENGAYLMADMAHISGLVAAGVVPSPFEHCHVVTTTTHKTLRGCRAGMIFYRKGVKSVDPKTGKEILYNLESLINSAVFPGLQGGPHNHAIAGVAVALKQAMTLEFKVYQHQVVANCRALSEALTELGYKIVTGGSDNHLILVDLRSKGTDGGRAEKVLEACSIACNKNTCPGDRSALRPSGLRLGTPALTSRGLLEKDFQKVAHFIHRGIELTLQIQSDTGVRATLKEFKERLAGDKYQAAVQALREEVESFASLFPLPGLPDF
# UniProt P31751, sequence (P31751 whole entry, looked up): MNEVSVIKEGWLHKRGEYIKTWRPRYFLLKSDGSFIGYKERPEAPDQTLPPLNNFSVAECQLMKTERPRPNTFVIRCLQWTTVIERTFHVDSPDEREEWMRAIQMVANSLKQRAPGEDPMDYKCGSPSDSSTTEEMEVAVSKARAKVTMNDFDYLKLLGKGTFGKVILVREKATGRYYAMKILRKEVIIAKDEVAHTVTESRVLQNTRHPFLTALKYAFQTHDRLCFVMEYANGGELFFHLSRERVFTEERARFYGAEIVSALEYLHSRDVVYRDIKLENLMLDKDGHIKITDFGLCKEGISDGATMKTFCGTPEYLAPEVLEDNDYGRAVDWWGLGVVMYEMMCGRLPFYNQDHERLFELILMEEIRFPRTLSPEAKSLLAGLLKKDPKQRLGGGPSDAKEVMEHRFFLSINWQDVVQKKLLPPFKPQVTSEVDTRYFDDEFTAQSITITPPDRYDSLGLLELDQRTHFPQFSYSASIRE
# UniProt O95861, sequence (O95861 whole entry, looked up): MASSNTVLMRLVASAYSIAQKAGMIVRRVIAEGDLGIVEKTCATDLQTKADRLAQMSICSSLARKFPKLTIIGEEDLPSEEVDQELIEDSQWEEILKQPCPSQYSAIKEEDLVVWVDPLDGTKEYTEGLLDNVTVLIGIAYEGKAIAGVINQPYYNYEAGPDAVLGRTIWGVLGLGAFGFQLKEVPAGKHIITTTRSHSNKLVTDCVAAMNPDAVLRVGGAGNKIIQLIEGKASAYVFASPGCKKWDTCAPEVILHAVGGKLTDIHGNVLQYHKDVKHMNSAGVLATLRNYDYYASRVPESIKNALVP
# UniProt P49327, sequence (P49327 whole entry, looked up): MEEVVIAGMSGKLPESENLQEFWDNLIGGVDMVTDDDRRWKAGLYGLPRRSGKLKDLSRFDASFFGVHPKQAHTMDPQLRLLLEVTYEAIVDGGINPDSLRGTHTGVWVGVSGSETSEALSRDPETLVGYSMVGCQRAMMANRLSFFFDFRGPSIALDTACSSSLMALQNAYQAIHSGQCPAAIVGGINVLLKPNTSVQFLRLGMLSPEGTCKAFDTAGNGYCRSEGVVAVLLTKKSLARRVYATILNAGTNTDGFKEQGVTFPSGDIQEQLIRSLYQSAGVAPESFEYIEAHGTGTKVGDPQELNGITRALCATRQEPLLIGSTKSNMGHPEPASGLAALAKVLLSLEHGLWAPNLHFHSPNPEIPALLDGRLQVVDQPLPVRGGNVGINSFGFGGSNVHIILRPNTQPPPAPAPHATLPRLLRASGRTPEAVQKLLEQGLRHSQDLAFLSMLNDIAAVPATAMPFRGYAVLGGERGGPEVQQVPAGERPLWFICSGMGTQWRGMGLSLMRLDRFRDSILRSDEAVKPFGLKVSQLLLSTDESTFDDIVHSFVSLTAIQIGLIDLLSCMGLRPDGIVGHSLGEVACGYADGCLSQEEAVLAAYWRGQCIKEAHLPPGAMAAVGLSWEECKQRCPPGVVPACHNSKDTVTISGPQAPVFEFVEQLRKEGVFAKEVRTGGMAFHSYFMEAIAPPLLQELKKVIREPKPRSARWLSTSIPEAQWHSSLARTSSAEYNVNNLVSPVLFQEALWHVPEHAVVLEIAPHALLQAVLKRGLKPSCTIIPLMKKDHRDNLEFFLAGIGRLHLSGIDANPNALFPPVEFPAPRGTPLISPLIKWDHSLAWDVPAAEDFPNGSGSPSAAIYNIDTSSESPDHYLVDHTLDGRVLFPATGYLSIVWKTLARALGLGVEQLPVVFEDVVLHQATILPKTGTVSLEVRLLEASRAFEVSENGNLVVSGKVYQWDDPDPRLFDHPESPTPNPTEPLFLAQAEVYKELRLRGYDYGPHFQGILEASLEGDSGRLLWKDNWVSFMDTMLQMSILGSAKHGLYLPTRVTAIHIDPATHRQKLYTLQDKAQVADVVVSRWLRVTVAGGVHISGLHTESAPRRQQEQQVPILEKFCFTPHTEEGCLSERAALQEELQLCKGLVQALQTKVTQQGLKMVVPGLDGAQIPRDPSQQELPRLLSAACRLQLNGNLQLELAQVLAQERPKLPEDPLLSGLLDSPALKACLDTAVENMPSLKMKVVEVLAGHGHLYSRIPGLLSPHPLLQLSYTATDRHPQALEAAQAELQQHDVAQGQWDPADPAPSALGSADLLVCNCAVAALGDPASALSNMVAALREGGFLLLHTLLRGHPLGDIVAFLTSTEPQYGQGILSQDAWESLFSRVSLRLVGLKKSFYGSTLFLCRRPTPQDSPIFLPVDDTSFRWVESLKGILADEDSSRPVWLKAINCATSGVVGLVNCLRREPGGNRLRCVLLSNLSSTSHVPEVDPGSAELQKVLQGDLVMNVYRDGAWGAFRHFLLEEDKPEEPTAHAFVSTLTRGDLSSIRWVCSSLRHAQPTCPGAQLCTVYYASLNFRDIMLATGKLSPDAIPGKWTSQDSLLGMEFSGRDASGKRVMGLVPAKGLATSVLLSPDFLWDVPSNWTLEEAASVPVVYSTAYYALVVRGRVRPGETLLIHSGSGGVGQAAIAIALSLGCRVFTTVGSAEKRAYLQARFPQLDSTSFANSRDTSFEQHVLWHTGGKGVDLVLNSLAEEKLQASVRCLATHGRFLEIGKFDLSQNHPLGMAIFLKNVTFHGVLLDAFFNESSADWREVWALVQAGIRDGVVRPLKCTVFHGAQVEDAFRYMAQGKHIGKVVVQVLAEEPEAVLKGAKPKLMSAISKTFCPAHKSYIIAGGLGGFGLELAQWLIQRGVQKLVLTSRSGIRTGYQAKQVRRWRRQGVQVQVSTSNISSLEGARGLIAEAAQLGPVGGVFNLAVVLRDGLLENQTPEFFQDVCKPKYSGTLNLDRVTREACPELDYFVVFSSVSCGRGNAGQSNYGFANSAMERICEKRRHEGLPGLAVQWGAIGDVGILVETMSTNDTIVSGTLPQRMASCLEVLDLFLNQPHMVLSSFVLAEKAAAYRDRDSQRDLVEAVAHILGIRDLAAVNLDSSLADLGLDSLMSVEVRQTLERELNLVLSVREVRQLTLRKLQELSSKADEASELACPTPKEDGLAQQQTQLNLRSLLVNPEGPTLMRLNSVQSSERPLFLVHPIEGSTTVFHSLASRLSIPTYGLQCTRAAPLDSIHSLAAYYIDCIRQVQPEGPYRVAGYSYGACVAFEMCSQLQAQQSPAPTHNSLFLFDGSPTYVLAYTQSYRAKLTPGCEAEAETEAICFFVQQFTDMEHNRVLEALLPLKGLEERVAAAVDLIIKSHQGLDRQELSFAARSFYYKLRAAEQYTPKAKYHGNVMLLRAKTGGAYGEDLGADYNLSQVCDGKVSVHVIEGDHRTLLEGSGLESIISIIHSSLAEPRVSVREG
row,Target,log2 ratio of iodoacetamide-alkyne labeling
1,OAT C253 (UniProt P04181),0.0787 (inactive)
2,ADD1 C68 (UniProt P35611),0.368 (inactive)
3,SMC2 C326 (UniProt O95347),0.547 (inactive)
4,AKT2 C297 (UniProt P31751),0.698 (inactive)
5,SMC2 C585 (UniProt O95347),0.258 (inactive)
6,SHMT1 C96 (UniProt P34896),0.0443 (inactive)
7,FASN C1186 (UniProt P49327),-0.0549 (inactive)
8,UniProt P00519_C1100,0.9 (inactive)
9,RANBP2 C1296 (UniProt P49792),0.543 (inactive)
10,RPL9 C134 (UniProt P32969),0.0357 (inactive)
11,FLNA C478 (UniProt P21333),0.00171 (inactive)
12,BPNT1 C206 (UniProt O95861),0.27 (inactive)
13,CYC1 C219 (UniProt P08574),0.0599 (inactive)
14,PPP2R1B C306 (UniProt P30154),0.0579 (inactive)
15,LTA4H C8 (UniProt P09960),0.273 (inactive)
16,FLNA C2107 (UniProt P21333),0.12 (inactive)
17,PABPC1 C128 (UniProt P11940),-0.0389 (inactive)
18,GSR C102 (UniProt P00390),0.154 (inactive)
19,ANXA7 C327 (UniProt P20073),0.191 (inactive)
20,RTN3 C34 (UniProt O95197),1.43 (active)
21,PRKCSH C500 (UniProt P14314),0.513 (inactive)
22,UniProt P49840_C398,0.241 (inactive)
